From PubChem BioAssay (Tox21) come the findings set out here.

Assay [1] can be described thus: qHTS assay to identify small molecule agonists of the constitutive androstane receptor (CAR) signaling pathway - cell viability counter screen (AID 1224836). Also: nearly all actives have a fitted effect of over 45% in size. Also: potency is read from the fitted curve at half-maximal effect. Summed up:
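HepG2-CYP2B6-hCAR, 2500 cells/well, 4 h pre-incubation; cpd 15 conc + PK11195 0.75 uM final; 23 h, 37 C/5% CO2; CellTiter-Fluor, fluorescence.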

Assay [2] is described as follows: qHTS assay to identify small molecule antagonists of the constitutive androstane receptor (CAR) signaling pathway - cell viability counter screen (AID 1224837). Also: nearly all actives have a fitted effect of over 45% in size. Also: potency is read from the fitted curve at half-maximal effect. In outline:
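HepG2 cells stably expressing hCAR and a CYP2B6-2.2kb reporter were plated and pre-incubated 4 hr at 37 C/5% CO2, then given compounds at 15 concentrations plus 50 nM CITCO (final). After 23 hr, viability was read by CellTiter-Fluor fluorescence.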
A general note: In qHTS, concentration-response curves come from the screen itself.

The target of assay [3] is Nuclear receptor subfamily 1 group I member 3 (Homo sapiens) (UniProt Q14994). In words: qHTS assay to identify small molecule antagonists of the constitutive androstane receptor (CAR) signaling pathway (AID 1224838). Also: nearly all actives have a fitted effect of over 40% in size. Also: potency is read from the fitted curve at half-maximal effect. In outline:
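HepG2 cells stably co-transfected with hCAR and a CYP2B6-2.2kb luciferase reporter were seeded 4 h before compound addition at 15 concentrations. Cells were stimulated with 50 nM CITCO (final) for 24 h at 37 C; luciferase luminescence was then read.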

Assay [4] has the same target. In words: qHTS assay to identify small molecule agonists of the constitutive androstane receptor (CAR) signaling pathway (AID 1224839). Also: nearly all actives have a fitted effect of over 15% in size. Also: potency is read from the fitted curve at half-maximal effect.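 As to activation: HepG2 cells stably carrying human CAR and a CYP2B6 luciferase reporter.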 Summed up: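 HepG2-CYP2B6-hCAR cells, 2500/well, 4 h pre-incubation; compounds 15 conc.; PK11195 0.75 uM final; 24 h, 37 C/5% CO2; ONE-Glo luciferase read.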
A short description of assay [5]: qHTS assay to identify small molecule antagonists of the estrogen related receptor signaling pathway with the pleiotropic PPARgamma coactivator (PGC) from Tox21 10K library - cell viability counter screen (AID 1224840; active = well fitted cell-killing curve with a large enough effect in the repeat runs, not every such curve was filed as active; also: nearly all actives have a fitted effect of over 40% in size; also: potency is read from the fitted curve at half-maximal effect). Summed up:
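PGC/ERR cells were seeded at 2,000 cells/well and left 6 hours at 37 C/5% CO2 before pin-tool addition of compounds in DMSO. After 17.5 hours at 37 C, CellTiter-Fluor was added and fluorescence read 30 minutes later.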

For assay [6], the target named is Thyrotropin receptor (Homo sapiens) (UniProt P16473). In words: qHTS assay to identify small molecule agonists of the thyroid stimulating hormone receptor (TSHR) signaling pathway (AID 1224843; calls by dose curve; also: nearly all actives have a fitted effect of over 45% in size; also: potency is read from the fitted curve at half-maximal effect). Summed up:
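Cell line HEK293 with TSHR; density 800/well. Exposure 30 min RT. Readout HTRF cAMP (cAMP-d2/anti-cAMP-cryptate), 1 h RT before reading.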

Assay [7] is described as follows: qHTS assay to identify small molecule agonists of H2AX (AID 1224845; active = well fitted activation curve with a large enough effect in the signal ratio in the repeat runs, not every such curve was filed as active; the % refers to the signal ratio; also: potency is read from the fitted curve at half-maximal effect). In outline:
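Wild-type CHO-K1 cells plated overnight, then exposed 3 hr at 37C to compounds at 15 concentrations (0.76% DMSO). Lysed, then HTRF anti-pH2AX(S139)-cryptate/anti-H2AX-d2 detection after 24 hr at room temperature; emissions 665 and 620 nm.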

Assay [8] is described as follows: qHTS assay to identify small molecule agonists of the hypoxia (HIF-1) signaling pathway (AID 1224846; active = well fitted activation curve with a large enough effect in the signal ratio in the repeat runs, not every such curve was filed as active; the % refers to the signal ratio). In outline: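 HRE-bla ME-180 cells (beta-lactamase reporter under hypoxia response element) were plated at 2,000 cells/well in medium with 0.5% dialyzed FBS, rested 5 hrs, then given compounds in DMSO for 17 hrs at 37C, 5% CO2. Reporter induction was read with CCF4-AM FRET substrate.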

A short description of assay [9]: qHTS assay to identify small molecule agonists of H2AX - cell viability counter screen (AID 1224847; calls by dose curve; also: nearly all actives have a fitted effect of over 30% in size; also: potency is read from the fitted curve at half-maximal effect). Summed up: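 Cells plated first: CHO-K1, 1000 per well in 10% FBS medium, incubated overnight at 37C. Then 15-point compound titration added (final DMSO 0.76%) for 3 hr. Finally CellTiter-Glo added and luminescence read.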
Assay [10] is described as follows: qHTS RealTime-Glo MT Cell Viability Assay in HepG2 cells - 24 hour (AID 1224867). Also: nearly all actives have a fitted effect of over 50% in size. Also: potency is read from the fitted curve at half-maximal effect. Summed up:
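Tox21 10K library screened in qHTS format on HepG2 cells carrying RealTime-Glo reagents. Compounds were added after a 5 h preincubation, and the luminescent signal from continuous culture was measured repeatedly during 40 h treatment.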

A short description of assay [11]: A CellTox Green Cytotoxicity Assay to monitor cytotoxicity in HEK293 cells - 0 hour (AID 1224869). Also: nearly all actives have a fitted effect of over 50% in size. Summed up:
(§1)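 HEK293 cells premixed with CellTox Green dye were seeded at 600 cells/well and left 5 h at 37 C/5% CO2 before pin transfer of 23 nL compound in DMSO. Fluorescence from dye bound to dead-cell DNA was read during 40 h treatment.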

Assay [12] is described as follows: qHTS RealTime-Glo MT Cell Viability Assay in HepG2 cells - 40 hour (AID 1224870). Also: nearly all actives have a fitted effect of over 50% in size. Also: potency is read from the fitted curve at half-maximal effect. In outline: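 HepG2 cells mixed with RealTime-Glo MT reagents (NanoLuc plus cell-permeant prosubstrate) were seeded at 600 cells/well, incubated 5 h at 37 C/5% CO2, then pinned with compounds in DMSO; nonlytic luminescence tracked viability during 40 h treatment.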
Assay [13] in a line: A CellTox Green Cytotoxicity Assay to monitor cytotoxicity in HEK293 cells - 40 hour (AID 1224871). Also: nearly all actives have a fitted effect of over 45% in size. Also: potency is read from the fitted curve at half-maximal effect. In outline:
as §1

Assay [14] can be described thus: qHTS assay to identify small molecule agonists of the hypoxia (HIF-1) signaling pathway - cell viability counter screen (AID 1224844; calls by dose curve; also: nearly all actives have a fitted effect of over 50% in size). In outline: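 HRE-bla ME-180 cells in medium with 0.5% dialyzed FBS were preincubated 5 hrs at 37C, exposed to compounds for 17 hrs, then viability was read as CellTiter-Glo luminescence after 30 min at room temperature, in the reporter wells.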

A short description of assay [15]: qHTS RealTime-Glo MT Cell Viability Assay in HEK293 cells - 32 hour (AID 1224868). Also: nearly all actives have a fitted effect of over 50% in size. Also: potency is read from the fitted curve at half-maximal effect. In outline:
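Luminescence generated by NanoLuc from substrate produced by living HEK293 cells served as the viability signal. Each value reflects the reading at its stated time point during continuous 40 h compound exposure at 37 C.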

Assay [16] in a line: qHTS assay to identify small molecule antagonists of the estrogen related receptor signaling pathway with the pleiotropic PPARgamma coactivator (PGC) from Tox21 10K library (AID 1224841; call rule not given here; also: potency is read from the fitted curve at half-maximal effect). In outline: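 PGC/ERR reporter cells were seeded at 2,000 cells/well and held 6 hours at 37 C/5% CO2 before pin-tool addition of compounds in DMSO. After 18 hours at 37 C, One-Glo was added and luminescence read after 30 minutes at room temperature.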

Assay [17] in a line: qHTS assay to identify small molecule agonists of the estrogen related receptor signaling pathway with the pleiotropic PPARgamma coactivator (PGC) from Tox21 10K library (AID 1224842). Also: nearly all actives have a fitted effect of over 15% in size. In outline: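 PGC/ERR reporter cells (NTP line) were seeded 2,000 per well, rested 6 h at 37 C/5% CO2, then pin-dosed with compounds in DMSO for 18 h at 37 C; luciferase read by One-Glo luminescence after 30 min at room temperature.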

Assay [18] can be described thus: qHTS assay to identify small molecule antagonists of the estrogen related receptor (ERR) signaling pathway from Tox21 library (AID 1224848). Also: nearly all actives have a fitted effect of over 50% in size. Also: potency is read from the fitted curve at half-maximal effect. Summed up: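 Screening used an ERR reporter line supplied by NTP, exposed for 18 h at 37 C to library compounds delivered in DMSO. Signal was luciferase luminescence developed with ONE-Glo at room temperature for 30 min.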

A short description of assay [19]: qHTS assay to identify small molecule agonists of the estrogen related receptor (ERR) signaling pathway from Tox21 library (AID 1224849; calls by dose curve; also: nearly all actives have a fitted effect of over 15% in size). The following applies: ERR reporter cell line, ONE-Glo luciferase, 18 h. In outline: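 ERR reporter cell line (NTP) seeded, rested 6 h at 37 C/5% CO2, then pinned with Tox21 compounds in DMSO. After 18 h at 37 C, ONE-Glo luciferase luminescence was read following 30 min at room temperature.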

Where “and” joins values, the source holds several entries; their conditions need not be identical. Identical values can stand only once. Records with an inconclusive call do not appear. More than one record can exist for a structure, and the calls need not agree. Calls of active or inactive are those of the source. Unless noted, calls follow the shape of the dose curve; as a rule, active = well fitted curve in the direction sought with a large enough effect in the repeat runs; inconclusive = weak or mixed curves; inactive = no such curve, though single readings can be large; an effect the other way counts as inactive or inconclusive.
% is scaled to controls: 0 for no effect and ±100 for the full control effect.

Chain of Thyrotropin receptor (Homo sapiens) (P16473 whole entry, looked up): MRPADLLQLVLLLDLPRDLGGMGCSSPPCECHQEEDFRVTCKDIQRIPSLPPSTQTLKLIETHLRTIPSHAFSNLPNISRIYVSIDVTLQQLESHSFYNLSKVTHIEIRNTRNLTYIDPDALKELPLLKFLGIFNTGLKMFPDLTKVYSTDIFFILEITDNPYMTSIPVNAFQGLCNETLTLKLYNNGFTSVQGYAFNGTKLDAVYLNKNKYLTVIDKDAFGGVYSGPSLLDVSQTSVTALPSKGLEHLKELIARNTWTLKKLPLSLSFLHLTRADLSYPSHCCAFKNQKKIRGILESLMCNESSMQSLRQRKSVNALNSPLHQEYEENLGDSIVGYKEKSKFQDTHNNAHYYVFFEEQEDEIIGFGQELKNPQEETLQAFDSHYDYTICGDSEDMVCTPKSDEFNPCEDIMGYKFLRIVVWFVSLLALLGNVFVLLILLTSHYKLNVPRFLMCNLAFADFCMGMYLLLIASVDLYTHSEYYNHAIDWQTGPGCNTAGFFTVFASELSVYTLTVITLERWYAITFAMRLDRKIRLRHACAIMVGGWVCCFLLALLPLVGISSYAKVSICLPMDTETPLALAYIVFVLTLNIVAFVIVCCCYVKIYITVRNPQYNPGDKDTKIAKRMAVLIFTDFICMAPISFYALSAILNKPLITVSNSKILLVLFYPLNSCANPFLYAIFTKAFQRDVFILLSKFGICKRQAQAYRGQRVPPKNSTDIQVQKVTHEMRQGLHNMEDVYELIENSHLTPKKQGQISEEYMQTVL
Chain of Nuclear receptor subfamily 1 group I member 3 (Homo sapiens) (Q14994 whole entry, looked up): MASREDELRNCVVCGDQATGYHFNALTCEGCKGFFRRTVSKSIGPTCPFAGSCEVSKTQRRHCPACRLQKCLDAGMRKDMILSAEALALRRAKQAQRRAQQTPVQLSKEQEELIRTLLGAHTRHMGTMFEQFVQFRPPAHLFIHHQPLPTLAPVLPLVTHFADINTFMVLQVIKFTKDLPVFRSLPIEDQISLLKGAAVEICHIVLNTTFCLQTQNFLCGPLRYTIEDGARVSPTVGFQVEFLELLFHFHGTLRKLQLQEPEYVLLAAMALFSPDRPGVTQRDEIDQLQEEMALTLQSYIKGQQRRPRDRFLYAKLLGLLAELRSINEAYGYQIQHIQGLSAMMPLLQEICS

`Nc1ccc(S(N)(=O)=O)cc1`: the Potency entry in assay [1], in assay [2], in [4], in [5], in assay [6] and in [7] was “inactive” throughout. Also, the Potency result in assay [9], in assay [10], in assay [11], in [12] and in assay [13] was “inactive” throughout. Further, the Potency in assay [3] was 27.4 µM (active) and inactive. In [8], the result was inactive.

For `Cc1cn([C@H]2C=C[C@@H](CO)O2)c(=O)[nH]c1=O`, the Potency entry in [1], in assay [2], in assay [3], in assay [4], in assay [5] and in assay [6] was “inactive” in each case. The Potency result in assay [14], in assay [10], in assay [11], in [12] and in assay [13] was “inactive” each time.

Turning to `CCc1nc(N)nc(N)c1-c1ccc(Cl)cc1`, the Potency result in assay [1], in [2], in assay [4], in assay [5], in [10] and in assay [11] was “inactive” each time. Besides, in assay [12], the Potency result is “inactive”. For the same compound, the Potency in [3] is 1.75 µM (active) and 3.06 µM (active); in assay [7] it was 22.9 µM (active); in [9] it was “inactive and 8.98 µM (active) and 12.4 µM (active)”; in [15], 3.52 µM (active) and 12.3 µM (active).

Consider `CN1CCc2cccc3c2[C@H]1Cc1ccc(O)c(O)c1-3`, for which the Potency in [1] was 49.1 µM (active) and 22.8 µM (active); in assay [2], 49.1 µM (active) and 22.8 µM (active); in assay [4] it was 15.5 µM (active) and 9.09 µM (active) and 15 µM (active); in assay [5] it was 30.9 µM (active) and 22.8 µM (active); in assay [16], 30.9 µM (active) and 20.4 µM (active) and 29.8 µM (active); in assay [18], 24.6 µM (active) and 18.1 µM (active). The Potency is 44.1 µM (active) and 16.3 µM (active) and 23.9 µM (active) in [10]; 15.7 µM (active) and 8.17 µM (active) and 23.9 µM (active) in [15]; 18.3 µM (active) in assay [12]; 55.5 µM (active) and inactive in assay [13]. In addition, the Potency entry in [3], in assay [17] and in assay [11] was “inactive” throughout. Further, the activity change, positive = activation is -69.6% (inactive) and -53% (inactive) in assay [19] (at 42.5 µM (top of the series)); -66.3% (inactive) in assay [19] (at 92.4 µM (top of the series)).

As to `Oc1ccccc1`, the Potency result in assay [1], in assay [2], in assay [3], in assay [4], in assay [5] and in assay [6] was “inactive” each time. In addition, the Potency result in [7], in [9], in assay [10], in [11], in assay [12] and in [13] was “inactive” each time. Also, the compound was called inactive in [8].

With `O=CC(=O)c1ccccc1`, the Potency entry in assay [1], in assay [2], in assay [4], in [5], in assay [16] and in [14] was “inactive” each time. The Potency result in assay [18], in [10], in assay [15], in [11] and in [12] was “inactive” in each case. Besides, the Potency in assay [3] is 68.7 µM (active); in assay [6], 27.3 µM (active). The compound was called inactive in assay [8]. Also, the activity change, positive = activation in assay [19] (at 92.4 µM (top of the series)) is -0.129% (inactive).

On to `CC(=O)CCC(=O)O`, for which the Potency entry in assay [1], in [2], in assay [3], in assay [4], in assay [5] and in [6] was “inactive” throughout. In addition, the Potency entry in assay [7], in assay [10], in assay [11] and in [12] was “inactive” in each case. Also, the call in assay [8] was inactive.
